High-throughput results (PubChem)
SARS PLP yeast – qHTS of Yeast-based Assay for SARS-CoV PLP; S. cerevisiae expressing SARS-CoV PLpro, growth rescue; Potency, µM (titrated, usually from 32.9 µM), most hits filed as activators; 330,000 tested, 0.19% active; AID 485353, 2010; further: nearly all actives have a fitted effect of over 55% in size
NS1 function inh – qHTS Assay for Inhibitors of Influenza NS1 Protein Function; Potency, µM (doses to about 46.1 µM); 270,000 tested, 0.4% active; further: actives are rising curves; nearly all actives have a fitted effect of over 50% in size
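A cell-based growth assay was used: compounds that relieve NS1-induced slow growth of budding yeast raise OD600. Assay medium was yeast nitrogen base with ammonium sulphate and -URA supplement, pH 6.0, with 2% galactose.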
Pf growth 96h – Primary qHTS for delayed death inhibitors of the malarial parasite plastid, 96 hour incubation; P. falciparum luciferase reporter growth, 96 h; Potency, µM (top dose mostly 28.7 µM), hits mostly inhibitors; 320,000 tested, 6.9% active; AID 504834, 2011; active means well fitted inhibition curve with a large enough effect; inconclusive means small, poorly fitted or top-dose-only effect, or another doubt; inactive means no such curve, though single readings can be large or run the other way
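Compounds incubated with erythrocytes infected by luciferase-expressing P. falciparum (2% hematocrit, 0.05% parasitemia final) for 96 hours, 37 C in 5% CO2. Growth inhibition scored as decreased luciferase luminescence.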
Pf growth 48h – Primary qHTS for delayed death inhibitors of the malarial parasite plastid, 48 hour incubation; P. falciparum luciferase growth in erythrocytes, 48 h; Potency, µM (titrated, usually from 28.7 µM), usual class: inhibitors; 310,000 tested, 5.9% active; AID 504832, 2011; active means well fitted inhibition curve with a large enough effect; inconclusive means small, poorly fitted or top-dose-only effect, or another doubt; inactive means no such curve, though single readings can be large or run the other way
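Cell-based growth assay: transgenic P. falciparum expressing firefly luciferase, cultured in red cells within RPMI 1640 containing 0.5% w/v Albumax, 24 mM bicarbonate and gentamycin. A drop in luciferase activity indicates inhibition.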
Of the large screens only hits and unclear results are named; the others gave an inactive call. Sampled rows, rich in hits. Any-hit rate of the full collection: about 10%. Unless noted, the call rests on the fitted dose curve.

O=C(NC1CC1)c1ccc(CSCc2ccccc2Cl)o1	Pf growth 48h 1.9µM
CCC(C)Oc1cc(-c2ccnc(Nc3cccc(Cl)c3)n2)ccn1 (configuration not stated)	Pf growth 96h inconclusive, Pf growth 48h inconclusive
COC(=O)c1ccc(C(=O)OC)c(NC(=O)CSc2cccc[n+]2[O-])c1	Pf growth 96h 1.2µM, Pf growth 48h inconclusive
O=C(c1ccco1)N1CCN(c2nc(C(F)(F)F)nc3c2nnn3Cc2ccccc2)CC1	NS1 function inh inconclusive, Pf growth 48h 9.3µM (no result: Pf growth 96h)
O=C(Cc1ccc(S(=O)(=O)N2CCOCC2)s1)NC1CCCCC1	Pf growth 96h inconclusive, Pf growth 48h inconclusive (no result: NS1 function inh)
Cc1ccc(NC2=C(C(=O)c3ccccc3)N(C)S(=O)(=O)c3ccccc32)cc1	NS1 function inh inconclusive, Pf growth 96h 12µM, Pf growth 48h 9.3µM
Cc1c(C(=O)Nc2ccccc2N2CCN(C)CC2)oc2ccc(F)cc12	Pf growth 96h inconclusive, Pf growth 48h inconclusive (no result: NS1 function inh)
OCC1(Cc2ccccc2)CCN(Cc2cnc(-c3ccc(Cl)cc3)nc2)CC1	Pf growth 48h inconclusive
O=c1cc(-c2ccccc2)[nH]n2cnnc12	none
CCCCCCCNC(=O)C1(CC2CC(c3cccc(Br)c3)=NO2)CCN(C(=O)C2(C)CC2)CC1 (configuration not stated)	Pf growth 96h inconclusive, Pf growth 48h inconclusive (no result: NS1 function inh)
CC(=O)Nc1ccc2c(c1)ncn2-c1ccc(C)cc1	Pf growth 48h inconclusive
Cc1ccc(NS(=O)(=O)c2ccc(-c3ccc(=O)[nH]n3)o2)cc1N(C)C	none
C[C@@H]1C=CC(=O)O[C@@H]1c1ccc(C(F)(F)F)cc1	Pf growth 96h 2.3µM, Pf growth 48h inconclusive
O=C(C[n+]1ccccc1)Nc1ccc(Oc2ccccc2)cc1	Pf growth 48h 6.57µM
COC(=O)c1c(C(=O)OC)c(-c2ccc(Cl)cc2)n2c1CS(=O)(=O)C2	Pf growth 96h inconclusive, Pf growth 48h 1.47µM
CCOC(=O)c1nnn(-c2nonc2N)c1-c1ccc(Cl)cc1	Pf growth 96h inconclusive, Pf growth 48h 12µM (no result: NS1 function inh)
O=C(CN1CC[n+]2c(-c3ccccc3)csc21)c1ccc(Br)cc1	NS1 function inh inconclusive, Pf growth 96h inconclusive, Pf growth 48h 7.38µM
O=c1cnc2cc([N+](=O)[O-])ccc2[nH]1	none
Cc1ccc(NN2C(=O)C=C(c3ccccc3)C2=O)cc1	Pf growth 48h inconclusive (no result: NS1 function inh)
COCCNC(=O)c1cc(S(=O)(=O)N2CCCCC2)ccc1N1CCOCC1	none (no result: NS1 function inh)
O=C(CSc1cccc[n+]1[O-])CSc1cccc[n+]1[O-]	Pf growth 96h 0.19µM, Pf growth 48h 9.3µM
COc1cn(-c2ccccc2)nc1C(=O)Nc1ccc(C)cc1	Pf growth 48h inconclusive
CCn1c2ccccc2c2cc(NC(=O)COC(=O)c3ccc(NC(=O)CC#N)cc3)ccc21	none (no result: NS1 function inh)
O=c1c2ccccc2nc(SCc2ccncc2)n1CC1CCCO1 (configuration not stated)	Pf growth 48h inconclusive (no result: NS1 function inh)
Cc1cc(Oc2ccccc2)nc(NCc2ccccc2)n1	none
CCN(CC)C(=O)c1cccc(NC(=O)CC23CC4CC(CC(C4)C2)C3)c1	Pf growth 96h inconclusive, Pf growth 48h inconclusive
COc1c(O)cc2c(c1O)[C@@H]1O[C@@H](CO)[C@@H](O)[C@@H](O)[C@@H]1OC2=O	none (no result: SARS PLP yeast, NS1 function inh)
CCOC(=O)c1sc(NC(=O)CCN2C(=O)C3CCCCC3C2=O)cc1C (configuration not stated)	Pf growth 96h inconclusive, Pf growth 48h 15µM (no result: NS1 function inh)
COc1cccc(-c2noc(CCCC(=O)NC3CCCC3)n2)c1	Pf growth 96h 2.3µM
Cc1cc(Cl)ccc1OCC(=O)NCCOC(=O)Nc1sc(=S)n(C)c1C	Pf growth 96h 4.7µM
C=CCn1c(SCC(=O)c2c(N)n(C3CC3)c(=O)[nH]c2=O)nnc1-c1ccoc1C	Pf growth 96h inconclusive, Pf growth 48h 9.3µM (no result: NS1 function inh)
Cc1cc(NC(=O)CCCC(=O)Nc2ccc(F)cc2)no1	Pf growth 96h 8.3µM
NS(=O)(=O)c1cccc(Nc2nc3ccccc3nc2NS(=O)(=O)c2ccc(Cl)cc2)c1	none (no result: NS1 function inh, Pf growth 96h, Pf growth 48h)
COc1ccc(OCC(=O)NNC(=S)NC(=O)c2ccc(Br)o2)cc1	none
CC(C)c1ccc(NC2CCCN(C(=O)CCN3CCOCC3)C2)cc1 (configuration not stated)	Pf growth 96h inconclusive
Cc1ccnc(SCCn2c(N3CCN(c4ccccc4)CC3)nc3c2c(=O)[nH]c(=O)n3C)n1	Pf growth 96h 4.7µM (no result: Pf growth 48h)
O=C(NCC1CCCO1)c1ccc(Cl)c(S(=O)(=O)N2CCCCC2)c1 (configuration not stated)	Pf growth 48h inconclusive
CC(C)Cc1nnc(NC(=O)C2CCN(C(=O)c3ccc(F)cc3)CC2)s1	Pf growth 48h inconclusive (no result: NS1 function inh)
O=C(NCC1(N2CCCCC2)CCCCC1)c1ccc(NS(=O)(=O)c2ccccc2)cc1	Pf growth 96h inconclusive, Pf growth 48h inconclusive (no result: NS1 function inh)
Cc1nc2sc3c(c2c(=O)o1)CCC3	Pf growth 96h inconclusive
COc1cc2sc(-c3ccc(S(C)(=O)=O)cc3)c(-c3ccc4c(c3)OCO4)c2cc1OC	none (no result: NS1 function inh, Pf growth 96h, Pf growth 48h)
CCOC(=O)Cn1nnnc1CN(Cc1ccc(OC)cc1)Cc1cc2cc(C)ccc2[nH]c1=O	Pf growth 48h inconclusive
Cc1nc2sccn2c(=O)c1S(=O)(=O)N1CCN(c2cccc(C(F)(F)F)c2)CC1	Pf growth 96h 10µM, Pf growth 48h inconclusive
Cc1ccc2nc(-c3ccc(NC(=O)CN(c4ccccc4C)S(C)(=O)=O)cc3)sc2c1	none
COc1cc(OC)cc(-c2c(-c3cccs3)c3cc(-c4ccc(OC)c(F)c4)ccc3n2C)c1	Pf growth 96h inconclusive, Pf growth 48h inconclusive (no result: NS1 function inh)
CCN(c1ccc(OC)cc1)S(=O)(=O)c1nnc(NC(=O)COc2ccccc2)s1	SARS PLP yeast inconclusive, Pf growth 96h inconclusive
COc1ccc(OC)c(-c2nc(C(=O)NC3CCN(Cc4ccccc4)CC3)cc3c2[nH]c2ccccc23)c1	Pf growth 96h 3.7µM, Pf growth 48h 8.3µM
CCN(CC)C(=O)[C@H]1C[C@H](CC(=O)NC/C=C(\C)CCC=C(C)C)C(=O)N2CCc3c([nH]c4cc(CCC(=O)N(C)C)ccc34)[C@]12C	none (no result: NS1 function inh, Pf growth 96h, Pf growth 48h)
COc1cc(C(=O)NCCOc2cc(C)cc(C)c2)c(Br)c(OC)c1OC	Pf growth 96h 13µM
O=C(O)[C@@H]1CCCN1	none (no result: SARS PLP yeast)
COc1cccc(C(=O)NNC(=O)Cc2ccc(Cl)cc2)c1	Pf growth 96h 2.94µM
Cc1ccc(C(=O)c2cc([N+](=O)[O-])ccc2N2CC(C)OC(C)C2)cc1 (configuration not stated)	Pf growth 96h inconclusive, Pf growth 48h 9.3µM
COCCOC(=O)C1=C(C)NC(C)=C(C(=O)OCCOC)C1/C=C/c1ccccc1OC	Pf growth 96h 9.28µM, Pf growth 48h inconclusive
CCCCOc1ccc(/C=C/C(=O)NC2=Nc3ccccc3NC(C)=C2C(=O)OCC)cc1OC	Pf growth 96h 10µM, Pf growth 48h inconclusive (no result: NS1 function inh)
Cc1ccc(S(=O)(=O)N2CCN(C(=O)CN3C(=O)CNC3=O)CC2)cc1	none (no result: NS1 function inh)
